Data published in PubChem BioAssay (NCI).
This is part of a sample that, as a whole, favours compounds with a hit. Of some 83,000 tested, about 20% had one in any assay.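 Percent growth is the endpoint: 0 to 100 indicates growth inhibition (40 means 60% inhibition), 0 means no net growth, and negative values indicate cell death.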 Active and inactive are the calls of the source. Rule for the calls: active = growth percent below 10; inactive = the rest.

Legend:
Test in all cases: NCI-60 one-dose screen, 48 h (100 = growth as untreated, 0 = no growth, -100 = all killed)
Conditions in all cases: 10 µM unless noted
[1] = tested on: HCT-15 colon
[2] = tested on: HT29 colon
[3] = tested on: SNB-75 CNS
[4] = tested on: SNB-19 CNS
[5] = tested on: U251 CNS
[6] = tested on: PC-3 prostate
[7] = tested on: SK-MEL-5 melanoma
[8] = tested on: UACC-62 melanoma
[9] = tested on: LOX IMVI melanoma
[10] = tested on: SK-MEL-28 melanoma
[11] = tested on: SK-MEL-2 melanoma
[12] = tested on: EKVX NSCLC
[13] = tested on: SN12C renal
[14] = tested on: UO-31 renal
[15] = tested on: TK-10 renal
[16] = tested on: ACHN renal
[17] = tested on: CAKI-1 renal
[18] = tested on: CCRF-CEM leukemia
[19] = tested on: MOLT-4 leukemia

Measured: growth

O=C1c2ccc3c4c(ccc(c24)C(=O)N1CCCNCc1ccccc1F)C(=O)N(CCCNCc1ccccc1F)C3=O
active: [1] -60.6% | [2] -77% | [3] -98.2% | [4] -64.3% | [5] -85.6% | [6] -59.1% | [7] -96.2% | [8] -57.6% | [9] -71.9% | [10] -93.6% | [11] -82.9% | [12] -56.5% | [13] -75.7% | [14] -58% | [15] -85.8% | [16] -47.1% | [17] -22.8% | [18] -11.7% | [19] -28.9%

O=Cc1cc2ccccc2nc1Oc1ccc(C(F)(F)F)cc1
inactive: [1] 80.8% | [2] 94.1% | [3] 83.2% | [4] 90.7% | [5] 81.6% | [6] 67.8% | [7] 94.5% | [8] 72.5% | [9] 74.3% | [10] 107% | [11] 101% | [12] 82.4% | [13] 70.5% | [14] 35.1% | [15] 98% | [16] 87.7% | [17] 63.4% | [19] 60.5%
active: [18] 6.98%

COc1cc2c(-c3cc4c(cc3CNCCc3ccc5c(c3)OCO5)OCO4)cccc2c(OC)c1O
inactive: [1] 59.4% | [2] 92% | [3] 44.9% | [4] 87.4% | [5] 75.1% | [6] 60.9% | [7] 78.8% | [8] 79.1% | [9] 72.8% | [10] 97.6% | [11] 92.9% | [12] 77.4% | [13] 78.8% | [14] 45.5% | [15] 102% | [16] 79.2% | [17] 54.9% | [18] 79.5% | [19] 56.5%

O=C(Cc1ccccc1)NNc1nc(Cl)nc(N2CCN(C(c3ccccc3)c3ccccc3)CC2)n1
inactive: [1] 44.7% | [2] 72.6% | [3] 96% | [4] 94% | [5] 99.9% | [6] 81.5% | [7] 99.8% | [8] 91.9% | [9] 61.9% | [10] 101% | [11] 99.8% | [12] 91.9% | [13] 97.1% | [14] 96.7% | [15] 96% | [16] 94.9% | [17] 84.4% | [18] 11.1% | [19] 36.3%

CC(C)(C)c1cc(/C=N/NC(=O)c2ccccc2NC(=O)c2cccs2)c(O)c(C(C)(C)C)c1
active: [9] -34.2% | [18] 4.59%
inactive: [1] 17.1% | [2] 25.3% | [3] 34.9% | [4] 40.6% | [5] 13.8% | [6] 30.3% | [7] 22.9% | [8] 13.1% | [10] 51.5% | [11] 36.9% | [12] 35% | [13] 40.6% | [14] 10.7% | [15] 28.8% | [16] 21.9% | [17] 19.8% | [19] 16.5%

Nc1c(C(=O)Nc2cccc3cnccc23)sc2nc3c(cc12)C(=O)CCC3
inactive: [1] 70.9% | [2] 79.9% | [3] 88.5% | [4] 66.6% | [5] 95.7% | [6] 75.9% | [7] 47.6% | [8] 43.1% | [9] 91.6% | [10] 85.1% | [11] 77.2% | [12] 91.6% | [13] 89.2% | [14] 81.8% | [15] 104% | [16] 101% | [17] 77.8% | [18] 64.6% | [19] 102%

CC(Sc1nc2ccccc2c(=O)n1CCc1ccc(S(N)(=O)=O)cc1)C(=O)Nc1ccc(Cl)cc1 (stereo not given)
inactive: [1] 67.9% | [2] 89.5% | [3] 83.3% | [4] 90.1% | [5] 84.1% | [6] 81.7% | [7] 79.4% | [8] 73.6% | [9] 88.3% | [10] 105% | [11] 80.9% | [12] 70.3% | [13] 86.2% | [14] 53.8% | [15] 80.1% | [16] 86.3% | [17] 75.6% | [18] 63.7% | [19] 68.3%

C=C1C(=O)O[C@H]2[C@H]1CC/C(COC(=O)NCC(C)c1ccc(CC(C)C)cc1)=C\CC[C@@]1(C)O[C@@H]21 (stereo not given in full)
inactive: [4] 36.9% | [7] 17.1%
active: [1] -59.2% | [2] -60.6% | [3] -5.57% | [5] -22.3% | [6] 0.0191% | [8] -37.7% | [9] -83.8% | [10] -66.7% | [11] -45.2% | [12] -6.2% | [13] -57% | [14] -100% | [15] -36.1% | [16] -100% | [17] -23.9% | [18] -24.2% | [19] -8.4%

CCCNC(=O)Oc1ccc(/C(=C(\C)c2ccccc2)c2ccc(OCCCN(C)C)cc2)cc1
inactive: [1] 38.7% | [3] 86.2% | [4] 84.9% | [5] 68.8% | [6] 71.7% | [7] 86.2% | [8] 54.2% | [9] 75.6% | [10] 70.8% | [11] 92.6% | [12] 80.1% | [13] 77.4% | [14] 50% | [15] 84.8% | [16] 93.3% | [17] 83.4% | [18] 75.7% | [19] 66.5%
active: [2] 5.5%

CCOC(=O)Oc1c(OC)cc(C(=O)c2ccc(OC)c(O)c2OC)cc1OC
inactive: [1] 14.7% | [2] 29.5% | [3] 34.1% | [4] 25.9% | [5] 23.5% | [6] 22.8% | [7] 32% | [8] 34.3% | [9] 49.7% | [10] 53.1% | [11] 24.8% | [12] 58.9% | [13] 46% | [14] 46.9% | [15] 43% | [16] 38.5% | [17] 32% | [18] 15.2% | [19] 28.1%

COc1cc2nc(-c3ccc(Cl)cc3)cc(OCCCN3CCCCC3)c2cc1OC
active: [7] -18.5% | [8] -32.6% | [9] -45.2% | [17] 0.0525%
inactive: [1] 17.4% | [2] 18.1% | [3] 18.2% | [4] 70.5% | [5] 48.7% | [6] 42.9% | [10] 60% | [11] 65.7% | [12] 66.2% | [13] 41.8% | [14] 41.8% | [15] 89.9% | [16] 34% | [18] 49% | [19] 37.1%

O=S(=O)(NCCCNc1nccc(-c2c(-c3cccc(F)c3)nc3sccn23)n1)c1cccc(F)c1
inactive: [1] 22.6% | [2] 30.6% | [3] 88.6% | [4] 76.8% | [5] 70% | [6] 27.1% | [7] 13.5% | [9] 39% | [10] 68.3% | [11] 47.6% | [12] 52.4% | [13] 56.3% | [14] 28.2% | [15] 72.3% | [16] 42.5% | [17] 41.5% | [18] 24.7%
active: [8] 6.36% | [19] 9.94%

CCCCCCNC(=O)Nc1ccc2cc3ccc(NC(=O)NCCCCCC)cc3nc2c1
active: [3] -16.3% | [4] -47.9% | [5] -89.1% | [7] 3.38% | [8] -79% | [9] -79.7% | [10] -65.4% | [13] -72.7% | [18] 0.631% | [19] -45%
inactive: [1] 88.7% | [2] 20.2% | [6] 21.5% | [11] 11.3% | [12] 48.7% | [14] 94.2% | [15] 97.8% | [16] 96.7% | [17] 71.4%

COc1cc(CC(=O)c2ccc(O)c(OC)c2)ccc1O
inactive: [1] 110% | [2] 94.3% | [3] 96.8% | [4] 98.2% | [5] 92.5% | [6] 83.1% | [7] 101% | [8] 94.8% | [9] 96.7% | [10] 97.2% | [11] 106% | [12] 111% | [13] 94.2% | [14] 87.5% | [15] 102% | [16] 102% | [17] 98.8% | [18] 94.2% | [19] 80%

N/C(=N\C(N)=N\c1nc2ccccc2s1)c1ccnc(Br)c1
inactive: [1] 19.6% | [2] 10.2% | [4] 39.1% | [5] 26.3% | [6] 35.3% | [7] 27.1% | [8] 27.7% | [9] 33.8% | [10] 57.2% | [12] 82.6% | [13] 40.5% | [14] 33.1% | [15] 82.2% | [16] 27.6% | [17] 25.4% | [18] 21.3% | [19] 34%
active: [3] -13.2% | [11] 7.48%
